From PubChem BioAssay (NCI)
This is part of a sample that, as a whole, favours compounds with a hit. Of some 83,000 tested, about 20% had one in any assay.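 Assay: single dose, 48 h. Readout: percent growth (0 = no net growth; negative = cell death). Active: <10.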 The source made the active and inactive calls.

Key:
Test in all cases: NCI-60 one-dose screen, 48 h (100 = growth as untreated, 0 = no growth, -100 = all killed)
Details in all cases: 10 µM unless noted
SR leukemia = tested on: SR leukemia
RPMI-8226 leukemia = tested on: RPMI-8226 leukemia
OVCAR-8 ovarian = tested on: OVCAR-8 ovarian
OVCAR-5 ovarian = tested on: OVCAR-5 ovarian
OVCAR-4 ovarian = tested on: OVCAR-4 ovarian
SK-OV-3 ovarian = tested on: SK-OV-3 ovarian
IGROV1 ovarian = tested on: IGROV1 ovarian
OVCAR-3 ovarian = tested on: OVCAR-3 ovarian
HS 578T breast = tested on: HS 578T breast
NCI/ADR-RES ovarian = tested on: NCI/ADR-RES ovarian

Measured: growth

COc1cc(-n2nc(C(=O)Nc3ccc(C(=O)O)cc3)nc2-c2ccccc2)cc(OC)c1OC
inactive: SR leukemia 118% | RPMI-8226 leukemia 108% | OVCAR-8 ovarian 86.3% | OVCAR-5 ovarian 86.3% | OVCAR-4 ovarian 110% | SK-OV-3 ovarian 64.3% | IGROV1 ovarian 51% | OVCAR-3 ovarian 94.4% | HS 578T breast 97.5% | NCI/ADR-RES ovarian 89.1%

COC12CC(=O)C(C(C)=O)=C(O)C1(C)c1c(O)c(C)c(O)c(C(C)=O)c1O2 (stereo not given)
inactive: SR leukemia 69.9% | RPMI-8226 leukemia 44.5% | OVCAR-8 ovarian 58.7% | OVCAR-5 ovarian 99.7% | OVCAR-4 ovarian 85.9% | SK-OV-3 ovarian 104% | IGROV1 ovarian 68.9% | OVCAR-3 ovarian 59.2% | HS 578T breast 75.4%

COc1ccc(NC(=O)c2cc3ccccc3nc2Nc2cc(OC)c(OC)c(OC)c2)cc1
inactive: SR leukemia 56.6% | RPMI-8226 leukemia 35.5% | OVCAR-8 ovarian 41.9% | OVCAR-5 ovarian 92.4% | OVCAR-4 ovarian 58.1% | SK-OV-3 ovarian 91.7% | IGROV1 ovarian 87% | OVCAR-3 ovarian 48% | HS 578T breast 79% | NCI/ADR-RES ovarian 43.2%

Cc1ccnc2nc(C(=O)OCC(=O)Nc3ccc(-c4ccccc4)cc3)nn12
inactive: SR leukemia 53.3% | RPMI-8226 leukemia 98.1% | OVCAR-8 ovarian 102% | OVCAR-5 ovarian 96% | OVCAR-4 ovarian 95% | SK-OV-3 ovarian 116% | OVCAR-3 ovarian 112% | HS 578T breast 125% | NCI/ADR-RES ovarian 98.3%
active: IGROV1 ovarian -5.67%

COc1cc(OC)c(C(=O)/C=C/c2ccc(C(F)(F)F)cc2)c(OC)c1
inactive: SR leukemia 31.6% | RPMI-8226 leukemia 25.3% | OVCAR-8 ovarian 40.3% | OVCAR-5 ovarian 105% | OVCAR-4 ovarian 56.5% | SK-OV-3 ovarian 75.4% | IGROV1 ovarian 52.1% | OVCAR-3 ovarian 16.9% | HS 578T breast 66.2% | NCI/ADR-RES ovarian 46.9%

COc1ccc(-n2cnc3c(sc4ncc(Cl)cc43)c2=O)cc1
inactive: SR leukemia 71.2% | RPMI-8226 leukemia 48.2% | OVCAR-8 ovarian 87.9% | OVCAR-5 ovarian 98.6% | OVCAR-4 ovarian 101% | SK-OV-3 ovarian 84.8% | IGROV1 ovarian 65.7% | OVCAR-3 ovarian 53.8%

Cc1c(C(=O)NCc2ccccc2)[n+](=O)c2cc(F)ccc2n1[O-]
inactive: SR leukemia 70.6% | RPMI-8226 leukemia 64.1% | OVCAR-8 ovarian 116% | OVCAR-5 ovarian 103% | OVCAR-4 ovarian 98% | SK-OV-3 ovarian 109% | OVCAR-3 ovarian 93.2% | HS 578T breast 148% | NCI/ADR-RES ovarian 105%
active: IGROV1 ovarian -26.7%

Nc1c(C(=O)Nc2cccc(C(F)(F)F)c2)sc2nc3c(cc12)C(O)CCC3 (stereo not given)
active: OVCAR-3 ovarian 2.06%
inactive: SR leukemia 24% | RPMI-8226 leukemia 15.6% | OVCAR-8 ovarian 46.2% | OVCAR-5 ovarian 53.5% | OVCAR-4 ovarian 58.5% | SK-OV-3 ovarian 25.7% | IGROV1 ovarian 54.4% | HS 578T breast 51.2% | NCI/ADR-RES ovarian 22.5%

COc1ccc2c(c1)NC(=O)CN2c1nc(NC2CC2)nc2ccccc12
active: OVCAR-3 ovarian -19.7% | NCI/ADR-RES ovarian 5.39%
inactive: SR leukemia 31.5% | RPMI-8226 leukemia 32.7% | OVCAR-8 ovarian 18.3% | OVCAR-5 ovarian 44% | OVCAR-4 ovarian 40.3% | SK-OV-3 ovarian 23.9% | IGROV1 ovarian 24.5% | HS 578T breast 26.6%

CC1=C(C#N)C(C)(C)C(C#N)=C(C)N1
inactive: SR leukemia 95.8% | RPMI-8226 leukemia 98.3% | OVCAR-8 ovarian 100% | OVCAR-5 ovarian 87.7% | OVCAR-4 ovarian 99.2% | SK-OV-3 ovarian 110% | IGROV1 ovarian 121% | OVCAR-3 ovarian 107% | HS 578T breast 102%

COc1cc(NS(C)(=O)=O)ccc1Nc1c2ccc([N+](=O)[O-])cc2nc2c(C)cccc12
active: RPMI-8226 leukemia -19.8% | IGROV1 ovarian -2.46% | OVCAR-3 ovarian -13%
inactive: SR leukemia 15.6% | OVCAR-8 ovarian 13.7% | OVCAR-5 ovarian 36.8% | OVCAR-4 ovarian 49.1% | SK-OV-3 ovarian 11.2% | HS 578T breast 58.4% | NCI/ADR-RES ovarian 58.6%

O=C(O)Cc1ccc2c(c1)Cc1cccnc1O2
inactive: SR leukemia 96.8% | RPMI-8226 leukemia 105% | OVCAR-8 ovarian 103% | OVCAR-5 ovarian 101% | OVCAR-4 ovarian 101% | SK-OV-3 ovarian 103% | IGROV1 ovarian 96.6% | OVCAR-3 ovarian 108% | HS 578T breast 107%

Cc1ccc2nc(-c3c(CCCO)noc3N)[nH]c(=O)c2c1
inactive: SR leukemia 71.8% | RPMI-8226 leukemia 90.4% | OVCAR-8 ovarian 106% | OVCAR-5 ovarian 120% | OVCAR-4 ovarian 97.4% | SK-OV-3 ovarian 106% | OVCAR-3 ovarian 104% | HS 578T breast 104% | NCI/ADR-RES ovarian 123%
active: IGROV1 ovarian 4.96%

Cc1ccc2nc(-c3c(N)n[nH]c3CCCO)[nH]c(=O)c2c1
active: IGROV1 ovarian 7.26%
inactive: SR leukemia 77.2% | RPMI-8226 leukemia 91.6% | OVCAR-8 ovarian 105% | OVCAR-5 ovarian 110% | OVCAR-4 ovarian 106% | SK-OV-3 ovarian 108% | OVCAR-3 ovarian 115% | HS 578T breast 103% | NCI/ADR-RES ovarian 102%

CCCCCCCN(CCCCCCC)C(=N)c1ccc(OC)c2ccccc12
active: SR leukemia -48.6% | RPMI-8226 leukemia -48.8% | OVCAR-8 ovarian -66.3% | OVCAR-5 ovarian -82.4% | OVCAR-4 ovarian -98% | SK-OV-3 ovarian -68.2% | IGROV1 ovarian -73.5% | OVCAR-3 ovarian -94.6% | HS 578T breast -60.6% | NCI/ADR-RES ovarian -75.7%

CC(=O)n1cc([C@H]2CC[C@H](c3cn(C(C)=O)c4ccccc34)c3c2[nH]c2ccccc32)c2ccccc21
inactive: SR leukemia 93.9% | RPMI-8226 leukemia 50.8% | OVCAR-8 ovarian 89.5% | OVCAR-5 ovarian 102% | OVCAR-4 ovarian 77.7% | SK-OV-3 ovarian 80.4% | IGROV1 ovarian 58.3% | OVCAR-3 ovarian 76.3% | HS 578T breast 106% | NCI/ADR-RES ovarian 80.7%

COc1ccc(NC(=S)/N=c2\oc3c(OC)cccc3cc2-c2cc3ccccc3[nH]2)cc1
inactive: SR leukemia 103% | RPMI-8226 leukemia 105% | OVCAR-8 ovarian 54.8% | OVCAR-5 ovarian 91.5% | OVCAR-4 ovarian 56.4% | SK-OV-3 ovarian 69.4% | IGROV1 ovarian 63.1% | OVCAR-3 ovarian 79.7% | HS 578T breast 36.4% | NCI/ADR-RES ovarian 56.7%

COc1ccc(C2=NN(c3ccc(S(N)(=O)=O)cc3)C(c3cn(-c4ccccc4)nc3-c3ccc(Cl)cc3)C2)cc1 (stereo not given)
inactive: SR leukemia 77.9% | RPMI-8226 leukemia 78% | OVCAR-8 ovarian 91.1% | OVCAR-5 ovarian 114% | OVCAR-4 ovarian 107% | SK-OV-3 ovarian 97.7% | IGROV1 ovarian 105% | OVCAR-3 ovarian 92.4% | HS 578T breast 109% | NCI/ADR-RES ovarian 90.1%

COc1cc(-c2nc(-c3nc4ccccc4[nH]3)cc3c2[nH]c2ccccc23)cc(OC)c1OC
inactive: SR leukemia 45.2% | OVCAR-8 ovarian 13.2% | OVCAR-5 ovarian 88.8% | OVCAR-4 ovarian 59.5% | SK-OV-3 ovarian 104% | IGROV1 ovarian 18.9% | OVCAR-3 ovarian 31.7% | HS 578T breast 55.8% | NCI/ADR-RES ovarian 32.2%
active: RPMI-8226 leukemia -4.95%

COc1ccc(/C=C/C(=O)c2cc(OC)c(OC)c(OC)c2)cc1OCc1cn(Cc2ccc(F)cc2)nn1
inactive: OVCAR-8 ovarian 15% | OVCAR-5 ovarian 50.4% | OVCAR-4 ovarian 43.4% | SK-OV-3 ovarian 76.6% | IGROV1 ovarian 85.9% | OVCAR-3 ovarian 21.7% | HS 578T breast 82.6% | NCI/ADR-RES ovarian 16.5%
active: SR leukemia 3.34% | RPMI-8226 leukemia 1.66%

C=CCOc1cccc(/C=C/C(=O)c2sc(Nc3cccnc3)nc2C)c1
inactive: SR leukemia 42.4% | RPMI-8226 leukemia 23.1% | OVCAR-8 ovarian 52.6% | OVCAR-5 ovarian 108% | OVCAR-4 ovarian 69.5% | SK-OV-3 ovarian 88.5% | IGROV1 ovarian 62.9% | OVCAR-3 ovarian 14.9% | HS 578T breast 99.9% | NCI/ADR-RES ovarian 50.2%

Cc1cc(Nc2nc(C(=O)Nc3ccccc3)nc3ccccc23)n[nH]1
inactive: SR leukemia 33% | RPMI-8226 leukemia 59.6% | OVCAR-8 ovarian 75.6% | OVCAR-5 ovarian 82.2% | OVCAR-4 ovarian 44.6% | SK-OV-3 ovarian 39.3% | IGROV1 ovarian 39.6% | OVCAR-3 ovarian 78.1% | HS 578T breast 73.2% | NCI/ADR-RES ovarian 44.2%

CC(=O)Nc1ccc(S(=O)(=O)N2C(=O)CCC2C(=O)Nc2ccccc2)cc1 (stereo not given)
inactive: SR leukemia 28% | RPMI-8226 leukemia 26.7% | OVCAR-8 ovarian 40.4% | OVCAR-5 ovarian 58.4% | OVCAR-4 ovarian 39.9% | SK-OV-3 ovarian 57.5% | IGROV1 ovarian 28.9% | OVCAR-3 ovarian 28.1% | HS 578T breast 63.1% | NCI/ADR-RES ovarian 41.5%

N#Cc1ccc(NC(=O)c2ccc3cccnc3c2O)cc1
inactive: SR leukemia 25.6% | RPMI-8226 leukemia 23.4% | OVCAR-8 ovarian 16% | OVCAR-5 ovarian 60.6% | OVCAR-4 ovarian 16.5% | SK-OV-3 ovarian 19.8% | IGROV1 ovarian 21.3% | OVCAR-3 ovarian 26% | HS 578T breast 53.8%
active: NCI/ADR-RES ovarian 8.81%

C/C(=C\c1csc(C)n1)[C@@H]1C[C@@H]2O[C@]2(C)CCC[C@H](C)[C@H](O)[C@@H](C)C(=O)C(C)(C)[C@@H](O)CC(=O)N1
active: SR leukemia -39.1% | RPMI-8226 leukemia -45.3% | OVCAR-8 ovarian -74% | OVCAR-5 ovarian -6.81% | SK-OV-3 ovarian -8.54% | IGROV1 ovarian -85.5% | OVCAR-3 ovarian -100% | HS 578T breast -61.7% | NCI/ADR-RES ovarian -70.2%
inactive: OVCAR-4 ovarian 14.8%
